aSyn 5UTR act = Activators working through SNCA 5'UTR binding (MLPCN). alpha-synuclein 5'UTR reporter, activators screen. activity score, % (tested at 7.5 µM), hits read low. 7.1% of 300,000 active. AID 1814; in the data active = activity score below about -60%
* hit, by the source's call. A selection follows.

SMILES | aSyn 5UTR act
Cc1ccc(C(=O)NCCc2csc(-c3cccnc3)n2)cc1 | -77*
CC1(C)CC(=O)c2c(nc(SCC(=O)Nc3nsc(-c4ccccc4)n3)c(C#N)c2-c2ccccc2)C1 | 74
CN(C)S(=O)(=O)c1ccc(N2C(=O)CC2(/C=C/c2ccccc2)C(=O)NC2CCCC2)cc1 (stereo unspecified) | 35
CCSc1nc(-c2ccccc2)nc(C(Cl)Cl)n1 | 123
c1ccc2c(Nc3ccc4c(c3)OCCO4)c3c(nc2c1)CCCC3 | -82*
Cc1nc(N)sc1-c1csc(Nc2ccccn2)n1 | -168*
Clc1ccccc1-c1nnc(-c2cccs2)o1 | -215*
CC(=O)c1sc(NC(=O)c2cccc(C)c2)nc1C | -131*
Nn1c(SCc2c(F)cccc2F)nnc1-c1ccccn1 | -159*
O=C1N/C(=C/c2ccc(Br)s2)C(=O)N1c1ccccc1 | -81*
CC(=O)Nc1cnc(NC(=O)c2cccc(F)c2)cc1C | -148*
CCOC(=O)C1=C(N)n2c(s/c(=C\c3cccnc3)c2=O)=C(C(=O)OC)C1c1cccnc1 (stereo unspecified) | -66*
CCCOc1ccc(/C(O)=C2/C(=O)C(=O)N(CCCn3ccnc3)C2c2ccc(C)o2)cc1 (stereo unspecified) | -76*
O=C(Nc1ccc2c(c1)CCC2)c1ccc(Cl)nc1 | -156*
S=c1[nH]c(-c2ccccc2)cn1-c1ccccc1 | -75*
O=C(Cc1ccccc1)N/N=C/c1ccc2c(c1)OCO2 | -140*
COc1cc(/C=N/NC(=O)c2nnn(-c3nonc3N)c2C(C)C)ccc1OCc1ccccc1 | -82*
O=C(Nc1nccs1)c1ccc(-c2ccccc2Cl)o1 | -286*
COc1cccc(-c2nc(-c3ccncc3)no2)c1 | -114*
COc1cnc(-c2ccccn2)nc1NC(C)C | 98
O=C(Nc1nc2c(s1)CCc1ccccc1-2)c1cccs1 | -110*
Cc1ccc(C(=O)CSc2nnc(-c3ccco3)n2Cc2ccccc2)cc1 | -97*
CC1CCCN(c2ccc(C(=O)NCc3cccs3)cn2)C1 (stereo unspecified) | -85*
O=C(O)CCC(=O)Nc1sc2c(c1C(=O)Nc1ccccc1)CCCCC2 | -78*
COc1ccc(/C=N/NC(=O)c2[nH]c3ccc(Br)cc3c2-c2ccccc2)cc1 | 80
SMILES | aSyn 5UTR act
CCCOc1ccc(C(=O)NNC(=S)NC(C)=O)cc1 | 68
O=C(/C=C/c1c(F)cccc1Cl)Nc1nc2ccccc2[nH]1 | -314*
CN(C)Cc1c(O)ccc2cc(-c3nc4ccccc4n3C)c(=O)oc12 | -70*
CCc1ccc(C(=O)NCc2cccs2)s1 | -63*
COc1ccc(CCC(=O)N2CCc3ccccc32)cc1 | -91*
CCOc1ccc(OCCOc2ncnc3ccccc23)cc1 | -70*
N#Cc1ccc(-c2cccnc2)nc1SCC(=O)Nc1sc2c(c1C#N)CCC2 | -88*
O=C(Nc1nc(-c2ccccc2)cs1)c1ccccc1F | -135*
Cc1c(-c2nc(N)nc(Nc3ccc(F)cc3)n2)oc2ccccc12 | -95*
O=C(NCc1csc(-c2ccccc2)n1)c1cc(F)cc2c1OCOC2 | -113*
CCOC(=O)/C(C#N)=C\C=C1C=CN(C)C=C1 | -150*
CCC(=O)Nc1ccc2c(c1)C(=O)c1ccccc1C2=O | -245*
COc1ccc(-c2cc(-c3ccc(Cl)cc3)n[nH]2)c(O)c1 | -202*
O=C(CSC1=NCCS1)N1CCc2ccccc21 | -198*
COCCCNC(=S)N/N=C/c1ccc(N(C)C)cc1Cl | -107*
Cn1c(/C=N/Nc2nc3ccccc3[nH]2)nc2ccccc21 | -188*
COc1ccc(C2N=C(c3ccccc3)NO2)cc1OC (stereo unspecified) | -142*
CC1CC(=O)c2cnc(Nc3ccccc3)nc2C1 (stereo unspecified) | -134*
CC(=O)c1cccc(NC(=O)c2cc(-c3ccc(C)cc3)on2)c1 | -137*
CCc1ccc2nc(N3C(=O)C(O)=C(C(=O)c4ccco4)C3c3cccs3)sc2c1 (stereo unspecified) | -102*
CCn1c(C)nc2cc(C(=O)NNC(=S)Nc3ccc(F)cc3)ccc21 | -126*
NC(=O)CSc1nc(-c2ccccc2Cl)ns1 | -121*
Fc1ccccc1/C=N/Nc1nc2ccccc2o1 | -200*
O=C(Nc1nc(-c2cc(F)ccc2F)cs1)C1=COCCO1 | -63*
Cc1ccc(COc2ccccc2-c2cc(C(=O)N/N=C/c3cccnc3)[nH]n2)cc1 | -77*
SMILES | aSyn 5UTR act
O=C(O)c1ccc(N/N=C/c2ccc(OC(=O)c3ccccc3Cl)cc2)cc1 | 57
Cn1c(/C=C/c2ccccc2)nc2ccccc2c1=O | -137*
O=C(CSc1cccs1)Nc1cccc2ccccc12 | -112*
Cc1ccc(-c2csc(NC(=O)c3ccco3)n2)cc1C | -209*
CCOc1ccccc1CNS(=O)(=O)c1ccc(-c2cnc(C3CC3)o2)cc1 | 74
COc1ccc2nc(/N=C(\N)NC(=O)C(C)(C)C)nc(C)c2c1 | -85*
O=C(Nc1ccc(NC(=O)C2CCCCC2)nc1)c1ccco1 | -101*
O=C(O)c1ccccc1C(=O)Nc1ccc(-c2csc(-c3ccccc3)n2)cc1 | -64*
CC(Sc1ccccn1)C(=O)Nc1ccccc1 (stereo unspecified) | -208*
CCN(CC)c1ccc(NC(=O)C2CC3CCC2C3)cc1 (stereo unspecified) | -68*
O=C(CCCN1C(=O)/C(=C/c2ccccc2Cl)SC1=S)NNC(=O)c1ccccc1 | 62
COc1ccccc1-c1nnc(Nc2nc3c(OC)cccc3s2)o1 | 81
Cc1ccc(Nc2nc(NCCO)c3ccccc3n2)cc1C | -76*
O=C(NCCc1ccccc1)c1ccccc1NC(=O)C1CC=CCC1C(=O)O (stereo unspecified) | -133*
O=C(CCCc1ccccc1)N1CCc2ccccc21 | -117*
Cc1cc(Nc2ccc(Cl)cc2)nc(N)n1 | -111*
O=C(Nc1ccc2c(c1)OCO2)c1cncc(Br)c1 | -191*
N#Cc1cc2cc3c(cc2nc1SCC(=O)N1CCOCC1)OCCO3 | 110
Cc1ccc2nc(NC(=O)C3CCCN(S(=O)(=O)c4cnc[nH]4)C3)sc2c1 (stereo unspecified) | -128*
Cn1c(CCNC(=O)c2ccco2)nc2cc(NC(=O)c3ccco3)ccc21 | -144*
O=C(Nc1ccc2ncccc2c1)c1ccccc1Br | -297*
Cc1ccnc(NC(=O)C2CCN(S(=O)(=O)c3ccc(C)c(C)c3)CC2)c1 | -81*
Nc1c2c(nc3sc4c(c13)CCCC4)CCCCCC2 | -82*
O=c1[nH]c2ccccc2nc1/C=C/c1ccc(Cl)cc1 | -227*
CN(C)c1ccc(Nc2nc(N)c3ccccc3n2)cc1 | 109
SMILES | aSyn 5UTR act
Cc1ccc(NC(=S)Nc2nc(CC(=O)Nc3ccccc3)cs2)cc1 | -119*
CCN1/C(=C/C=C/c2oc3ccc(-c4ccccc4)cc3[n+]2CC)Oc2ccc(-c3ccccc3)cc21 | 140
Cc1nnc2n(c1=O)N=C(c1ccc(Cl)cc1)CS2 | -93*
COc1ccc(C(=O)c2cc([N+](=O)[O-])ccc2N2CCOCC2)cc1 | 58
Cc1c(C)c2ccc(OCC(=O)c3ccccc3)cc2oc1=O | -80*
Cc1ccc(NC(=O)c2ccc3nc[nH]c3c2)nc1 | -96*
N/C(=N\OC(=O)C1CCCCC1)c1cccc(Br)c1 | -170*
O=C(OCc1ccccc1)c1cccc(-c2nnc(-c3ccccc3)o2)c1 | -69*
O=C(CCc1nnc(CCc2c[nH]c3ccccc23)o1)NC1CCC1 | -133*
CC(=O)Nc1ccc(-c2cc3ccccc3o2)cc1 | -147*
Cc1c(C(=O)Nc2ccccn2)sc2nc3n(c(=O)c12)CCC3 | -86*
